Results as given in PubChem BioAssay.
Values joined by “and” are separate entries in the source; they are usually repeats but may differ in a detail not shown here. Equal entries are not always repeated. Active and inactive are the calls of the source. Unless noted, the rule behind the calls is not given here.

Tests used:
[1] = compounds altering circadian rhythm period length – cell-based, LOPAC library, luminescence reporter (AID 2774); conditions: circadian reporter cells, at 7 µM, actives lie on both sides;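 note: values are relative to mean of DMSO wells on each plate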
[2] = test system: Hepatitis C virus NS3 helicase; experiment: blockers of NS3h binding to ssDNA – biochemical, fluorescence polarization, LOPAC1280 library, primary screen (AID 687035; in the data active = inhibition above about 37%); conditions: Purified HCV NS3 helicase, Cy5-dT15 ssDNA binding fluorescence polarization; stronger effect = higher value; concentration not given here
[3] = compounds altering Cy5-DNA-NS3h complex signal – biochemical, LOPAC1280, artefact control for HCV NS3 helicase inhibitor project (AID 687037); conditions: Cy5-DNA-NS3h complex fluorescence interference counterscreen
[4] = test system: Aerobactin synthetase IucA (Klebsiella pneumoniae); experiment: inhibition of K. pneumoniae IucA enzyme – biochemical, Tocris library, absorbance (AID 1345561); conditions: purified IucA enzyme assay, absorbance (OD) read-out; stronger effect = lower value;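 tested at 8 µM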;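 note: 100% = enzyme without compound and 0% = no enzyme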
[5] = viability loss with induced miR-34 in A549 – imaging, A549 dox-inducible miR-34, nuclei and caspase counts, primary screen (AID 1347080;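 active = compounds whose cell count with miR-34 switched on is under 0.7 times the count with it off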); conditions: A549 miR-34 inducible, Hoechst nuclei count, 48 h
[6] = blockers of cellular phospholipid synthesis – cell-based, LOPAC library, screen 4, primary screen (AID 1347384); conditions: animal cells, phospholipid biosynthesis inhibition screen; at 10 µM
[7] = galactose survival enhancers in mitochondrial complex I cybrids – cell-based, galactose medium, ATP luminescence, primary screen (AID 1645843;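 active = z-score of at least 1.8 in each of two replicates, scored against plate mean and spread of sample wells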;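 note: positive z means more ATP and so rescue of galactose-driven cybrid death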); conditions: complex I mutant cybrid cells, 72 h, stronger effect = higher value
[8] = compounds altering viability of human ES cells (AID 493140); conditions: human embryonic stem cell survival screen; stronger effect = higher value;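 note: cells exposed to compounds for four days before counting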
[9] = chitosan synthesis blockers in C. neoformans – flow cytometry, Cibacron Brilliant Red staining (AID 1347148); conditions: Cryptococcus neoformans chitosan, stronger effect = lower value; at 10 µM unless noted;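 note: compound exposure lasted three days at 37 degrees C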
[10] = compounds altering HSF1 focus formation in cells – imaging, Selleck Cancer Library (AID 1347162; in the data active = plate-normalised HSF1 focus index below about 0.46); conditions: human cells, HSF1 nuclear foci imaging, at 10 µM; SSMD: measured here: HSF1 foci SSMD mean; cell count: measured here: cell number; plate-normalised HSF1 focus index: stronger effect = lower value
[11] = MELAS cybrid and Rieske KO viability enhancers – cell-based, MELAS cybrids, Rieske KO mouse fibroblasts, CellTiter-Glo, primary screen (AID 1508586;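 active = mean z-score across replicates of 1.96 or higher in either the MELAS or the Rieske mutant cell line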;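 note: z relative to plate mean and SD of compound and empty wells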); conditions: low glucose
[12] = drug combination growth inhibition, ovarian cancer – cell-based, oncology-focused library, rucaparib conditional, profiling panel (AID 1508598;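 active = normalized viability below 100% at a tested concentration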); conditions: patient-derived ovarian cancer cells, CellTiter-Glo viability, 144 h, stronger effect = lower value
[13] = stronger effect = lower value, cell number ratio, induced over uninduced
[14] = measured here: relative caspase fold change +Dox/-Dox
[15] = measured here: total cells with miR-34 induction, stronger effect = lower value
[16] = measured here: total cells without miR-34 induction

Q: For `O=C(O)C1=CCCN(CCON=C(c2ccccc2)c2ccccc2)C1`, which period change [1] is on record?
A: -0.05 h (inactive)

Q: What about the inhibition [2] of the same molecule?
A: 1% (inactive)

Q: What about the fluorescence ratio (interference) [3] of the same molecule?
A: 1 (inactive)

Q: And the remaining activity [4]?
A: 122% (inactive)

Q: What about the fold change [5, 13] of the same molecule?
A: 1.08 (inactive) and 0.953 (inactive)

Q: What about the fold change [5, 14] of the same molecule?
A: 0.8 and 1.02

Q: What about the cell count [5, 15] of the same molecule?
A: 9470 and 9840

Q: What about the cell count [5, 16] of the same molecule?
A: 8800 and 10300

Q: What about the outcome [6] of the same molecule?
A: inactive

Q: And the z-score [7]?
A: 0.145 (inactive) and -0.05 (inactive)

Q: For `COc1cc(/C=C(\C#N)C(N)=O)cc(CSc2nc3ccccc3s2)c1O`, which survival [8] is on record?
A: 114 (inactive)

Q: What about the remaining activity [4] of the same molecule?
A: 115% (inactive)

Q: And the fold change [5, 13]?
A: 0.859 (inactive) and 0.896 (inactive)

Q: What about the fold change [5, 14] of the same molecule?
A: 1.08 and 1.29

Q: What about the cell count [5, 15] of the same molecule?
A: 4790 and 8180

Q: What about the cell count [5, 16] of the same molecule?
A: 5570 and 9130

Q: And the fold fluorescence [9]?
A: 9.44 [at 125.8 µM] (inactive)

Q: And the z-score [7]?
A: 5.03 (active)

Q: With `CCCCCCCCCCCCCCCC(=O)OC(CC(=O)O)C[N+](C)(C)C` (stereo unspecified) as the molecule, how does the period change [1] read?
A: 0.01 h (inactive)

Q: And the survival [8]?
A: 103 (inactive)

Q: What about the inhibition [2] of the same molecule?
A: -4% (inactive)

Q: What about the fluorescence ratio (interference) [3] of the same molecule?
A: 1 (inactive)

Q: And the remaining activity [4]?
A: 122% (inactive)

Q: And the fold change [5, 13]?
A: 1.09 (inactive) and 1.01 (inactive)

Q: And the fold change [5, 14]?
A: 0.674 and 0.826

Q: What about the cell count [5, 15] of the same molecule?
A: 6530 and 7890

Q: And the cell count [5, 16]?
A: 5960 and 7780

Q: And the outcome [6]?
A: inactive

Q: And the z-score [7]?
A: -1.29 (inactive) and -1.24 (inactive)

Q: What does the source list for `Oc1cc2c(cc1O)C(c1ccccc1)CNCC2` (stereo unspecified)?
A: period change [1]: 0.125 h (inactive); inhibition [2]: -3% (inactive); fluorescence ratio (interference) [3]: 1 (inactive); remaining activity [4]: 113% (inactive); fold change [5, 13]: 0.993 (inactive) and 0.954 (inactive); fold change [5, 14]: 1.37 and 0.889; cell count [5, 15]: 10500 and 10200; cell count [5, 16]: 10600; outcome [6]: inactive; z-score [7]: 0.58 (inactive) and 0.48 (inactive)

Q: Which remaining activity [4] does the source give for `O=C(NCCCCCCNC(=O)ON=C1CCCCC1)ON=C1CCCCC1` here?
A: 126% (inactive)

Q: And the fold change [5, 13]?
A: 0.722 (inactive) and 0.829 (inactive)

Q: What about the fold change [5, 14] of the same molecule?
A: 1.07 and 1.04

Q: What about the cell count [5, 15] of the same molecule?
A: 3570 and 6850

Q: What about the cell count [5, 16] of the same molecule?
A: 4940 and 8260

Q: And the fold fluorescence [9]?
A: 7.89 [at 126.7 µM] (inactive)

Q: What about the z-score [7] of the same molecule?
A: -0.255 (inactive)

Q: For `Cn1cc(C2=C(c3ccc(Cl)cc3Cl)C(=O)NC2=O)c2ccccc21`, which period change [1] is on record?
A: 0.025 h (inactive)

Q: And the inhibition [2]?
A: -3% (inactive)

Q: And the fluorescence ratio (interference) [3]?
A: 1 (inactive)

Q: And the remaining activity [4]?
A: 92.7% (inactive)

Q: What about the fold change [5, 13] of the same molecule?
A: 0.99 (inactive) and 0.96 (inactive) and 1.01 (inactive)

Q: What about the fold change [5, 14] of the same molecule?
A: 1.07 and 0.76 and 0.707

Q: And the cell count [5, 15]?
A: 4090 and 5760 and 2500

Q: What about the cell count [5, 16] of the same molecule?
A: 4130 and 6000 and 2470

Q: What about the SSMD [10] of the same molecule?
A: 1.42

Q: And the cell count [10]?
A: 7820

Q: What about the plate-normalised HSF1 focus index [10] of the same molecule?
A: 1.09 (inactive)

Q: What about the outcome [6] of the same molecule?
A: inactive

Q: And the z-score ([11]; MELAS cybrid survival, CellTiter-Glo 48 h, stronger effect = higher value)?
A: -0.394 (inactive)

Q: And the z-score ([11]; Rieske KO mouse fibroblast survival, CellTiter-Glo 72 h)?
A: 0.82

Q: What about the viability ([12]; at 0.000305 µM, OCI-C5x cells, with rucaparib 10 µM, 100% = cells with rucaparib alone) of the same molecule?
A: 106% (inactive)

Q: What about the viability ([12]; at 0.000305 µM, OCI-C5x cells, without rucaparib) of the same molecule?
A: 117% (inactive)

Q: What about the viability ([12]; at 0.000305 µM, OCI-P5x cells, with rucaparib 20 µM, 100% = cells with rucaparib alone) of the same molecule?
A: 102% (inactive)

Q: What about the viability ([12]; at 0.000305 µM, OCI-P5x cells, without rucaparib) of the same molecule?
A: 103% (inactive)

Q: What about the viability ([12]; at 0.00122 µM, OCI-C5x cells, with rucaparib 10 µM, 100% = cells with rucaparib alone) of the same molecule?
A: 122% (inactive)

Q: And the viability ([12]; at 0.00122 µM, OCI-C5x cells, without rucaparib)?
A: 119% (inactive)

Q: And the viability ([12]; at 0.00122 µM, OCI-P5x cells, with rucaparib 20 µM, 100% = cells with rucaparib alone)?
A: 107% (inactive)

Q: What about the viability ([12]; at 0.00122 µM, OCI-P5x cells, without rucaparib) of the same molecule?
A: 89.9% (active)

Q: And the viability ([12]; at 0.00488 µM, OCI-C5x cells, with rucaparib 10 µM, 100% = cells with rucaparib alone)?
A: 117% (inactive)

Q: What about the viability ([12]; at 0.00488 µM, OCI-C5x cells, without rucaparib) of the same molecule?
A: 114% (inactive)

Q: What about the viability ([12]; at 0.00488 µM, OCI-P5x cells, with rucaparib 20 µM, 100% = cells with rucaparib alone) of the same molecule?
A: 105% (inactive)

Q: And the viability ([12]; at 0.00488 µM, OCI-P5x cells, without rucaparib)?
A: 91.8% (active)

Q: What about the viability ([12]; at 0.0195 µM, OCI-C5x cells, with rucaparib 10 µM, 100% = cells with rucaparib alone) of the same molecule?
A: 125% (inactive)

Q: And the viability ([12]; at 0.0195 µM, OCI-C5x cells, without rucaparib)?
A: 111% (inactive)

Q: What about the viability ([12]; at 0.0195 µM, OCI-P5x cells, with rucaparib 20 µM, 100% = cells with rucaparib alone) of the same molecule?
A: 98.3% (active)

Q: What about the viability ([12]; at 0.0195 µM, OCI-P5x cells, without rucaparib) of the same molecule?
A: 89.5% (active)
